JMJD2A Tudor: inhibitors of human JMJD2A Tudor domain. AID 504339. actives 4.4% (n = 390,000). AlphaScreen JMJD2A-Tudor / H3K4me3 peptide binding. Potency, µM (titrated, usually from 114 µM), for inactives: at the top dose activity change, negative = inhibition, usual class: inhibitors; further: potency means the concentration at half of the fitted maximal effect; on the % scale 0 is the no-effect control and ±100 the full control effect; nearly all actives have a fitted effect of over 50% in size
HP1b chromo inh: blocks HP1-beta chromodomain binding to methylated histone tails. AlphaScreen HP1-beta / biotin-H3K9me3 peptide binding. P83916. Potency, µM (series often up to 114 µM), for inactives: at the top dose activity change, negative = inhibition, most hits filed as inhibitors. AID 540317. actives 0.56% (n = 390,000); further: potency means the concentration at half of the fitted maximal effect; nearly all actives have a fitted effect of over 70% in size
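AlphaScreen: HP1-beta (50 nM) preformed 30 min with biotin-H3(1-18)K9me3 peptide (50 nM) in PBS pH 7.4, 0.01% Tween-20. Compound added for 30 min at RT, then streptavidin donor/nickel chelate acceptor beads (10 ug/mL) for 30 min.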
Six1-Eya2 inh: inhibitors of human Six1/Eya2 interaction; activity change, % (concentration not given with the values); AID 651725; Q15475+O00167; actives 0.56% (n = 360,000); AlphaScreen GST-Six1/His-Eya2 binding, biochemical; hits give low values; in the data active means activity change below about -65%; inconclusive means mostly about -30% to -63%; further: on the % scale 0 is the no-effect control and ±100 the full control effect
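AlphaScreen with GST-Six1 and His-Eya2 (5X mix: 250 nM and 500 nM), glutathione donor and nickel acceptor beads; buffer 50 mM Tris pH 8.0, 300 mM NaCl, 1 mM TCEP; 1 h at 37 C in the dark.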
G9a block: inhibitors of human histone lysine methyltransferase G9a; Q96KQ7; G9a H3K9 monomethylation, AlphaScreen, 2 h; Potency, µM (titrated, usually from 102 µM), inactives show at the highest dose activity, negative = inhibition, most hits filed as inhibitors; actives 8.8% (n = 350,000); further: potency means the concentration at half of the fitted maximal effect; on the % scale 0 is the no-effect control and ±100 the full control effect; nearly all actives have a fitted effect of over 75% in size
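Step 1: enzyme (final 20 nM) with compound, 15 min RT. Step 2: substrate peptide 500 nM and SAM 20 uM, 2 h RT. Step 3: anti-H3K9me1 antibody and AlphaScreen beads, 10 min, then plate read.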
CtBP-E1A blk: blocks the CtBP interaction with E1A. AID 651724. actives 0.49% (n = 340,000). AlphaScreen GST-E1A/His-CtBP binding, 1536-well; hits give low values. activity change, % (concentration not given with the values); in the data active means activity change below about -65%; inconclusive means mostly about -30% to -63%; further: on the % scale 0 is the no-effect control and ±100 the full control effect
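GST-E1A and His-tagged CtBP (125 nM each as 5X stock) were preincubated with pin-transferred compound for 2 h at 37 °C in the dark, then glutathione donor and nickel acceptor beads were added for 1 h before AlphaScreen reading.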
BAZ2B inh: inhibitors of human BAZ2B bromodomain. AlphaScreen BAZ2B-H3K14Ac peptide displacement. actives 4.4% (n = 360,000). AID 504333. Potency, µM (titrated, usually from 114 µM), without a hit: top-dose activity change, negative = inhibition, actives largely listed as inhibitors. Q9UIF8; further: potency means the concentration at half of the fitted maximal effect; on the % scale 0 is the no-effect control and ±100 the full control effect; nearly all actives have a fitted effect of over 60% in size
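Protein-peptide AlphaScreen: BAZ2B 50 nM, b-H3K14Ac 50 nM, 1x PBS pH 7.4 + 0.01% Tween-20. Preincubation 30 min RT; cpd 30 min RT (top 110 uM); beads 20 min RT, light-protected.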
Numbers without * were called inactive; ? = inconclusive; . = not tested or not shown; [ ] = remark or other dose. The list is not random: actives were taken first. Their share in the collection is about 10%. Unless noted, the call rests on the fitted dose curve; in most records, active means well fitted inhibition curve with a large enough effect; inconclusive means small, poorly fitted or top-dose-only effect; inactive means no such curve, though single readings can be large or run the other way.

SMILES	JMJD2A Tudor	HP1b chromo inh	Six1-Eya2 inh	G9a block	CtBP-E1A blk	BAZ2B inh
COc1cccc(C(=O)NC2CCN(CC(=O)NCc3ccccc3OC)CC2)c1	-18.0%	14.7%	1.7	18.8%[59 µM]	-0.9	-4.2%
COc1ccc(N2C(=O)[C@H]3[C@@H](C2=O)C2c4ccccc4C=NN2[C@H]3C(=O)C(C)(C)C)cc1 (stereo not given in full)	-10.4%	20.9%	-0.2	.	-11.2	?
O=C(c1ccco1)N(Cc1cccc([N+](=O)[O-])c1)c1ccc(Br)cc1	?	-2.2%	-12.6	.	-2.1	50.1µM*
Cc1cc(NCCCn2ccnc2)n2nc(-c3ccc(Cl)cc3)cc2n1	?	4.4%	-14.7	.	-6.8	44.7µM*
CCC(C)(C)c1nnc(NC(=O)C2CC(=O)N(CCc3ccc(F)cc3)C2)s1 (stereo not given)	-9.2%	-9.3%	-0.1	44.7µM*	4.3	1.5%
CN(Cc1ccccc1)C(=O)Cn1c(=O)c2cccn2c2ccc(F)cc21	-19.7%	29.8%	.	-15.8%[59 µM]	.	2.7%
CCn1c(COc2c(C)cccc2C)nnc1SCC(=O)N1CCN(c2ccccc2)CC1	-22.9%	15.7%	-6.6	-6.5%[59 µM]	-1.5	-28.9%
CN(C)S(=O)(=O)c1cccc(NC(=S)NNC(=O)c2cc3ccccc3cc2O)c1	39.8µM*	-26.7%[57 µM]	?	?	?	?
CC(=O)c1c(C)nc(-c2cccc([N+](=O)[O-])c2)n1O	-26.3%	-0.1%	1.7	?	-2.0	?
CNC(=O)c1ccc(Nc2nc(-c3ccccc3)nc3ccccc23)cc1	-13.4%	7.9%	?	50.1µM*	0.0	2.8%
COc1cccc(Nc2nc(-c3sc(NC(=O)CC(C)C)nc3C)cs2)c1	?	-4.2%	-9.3	?	-9.0	?
CCOc1ccc(S(=O)(=O)NCCC(=O)N2CCN(c3ccc(OC)cc3)CC2)cc1	?	?	-15.0	44.7µM*	-21.3	?
O=C(Nc1ccc(Oc2ccc(NC(=O)c3ccco3)c(NC(=O)c3ccco3)c2)cc1)c1ccco1	-22.6%	5.01µM*	-5.0	-14.0%[59 µM]	5.5	-21.5%
Cc1ccc(NC(=O)[C@H](NC(=O)[C@@H]2Cc3ccccc3CN2)c2ccccc2)cc1	-26.4%	8.5%	0.9	.	-8.6	?
O=C(CSc1ncccc1C(=O)O)NC12CC3CC(CC(C3)C1)C2	1.7%	27.1%	16.6	31.6µM*	-11.6	?
Cc1ccc2oc(C(=O)N(C)Cc3ccc(C)o3)c(C)c2c1	?	-13.7%	-3.1	8.91µM*	2.3	-16.1%[57.1 µM]
O=C(Nc1ccccc1N1CCCC1)C1CCN(S(=O)(=O)c2ccccc2C(F)(F)F)CC1	?	20.4%	-20.9	35.5µM*	-9.1	-31.2%
Cn1cccc1/C=N/n1c(-c2ccc(Cl)cc2Cl)n[nH]c1=S	79.4µM*	-12.8%	-21.9	?	-9.2	44.7µM*
CCOc1ccc(CN2CCNC(=O)C2CC(=O)NCCc2nc(C)c3c(n2)CCC3)cc1 (stereo not given)	-16.0%	21.5%	0.6	15.0%[12.7 µM]	1.3	-6.7%
Nc1ccc(C(=O)N/N=C\c2cc(N=Nc3cccc4ccccc34)ccc2O)cc1	?	?	-20.5	-7.0%[0.501 µM]	?	44.7µM*
COc1ccccc1OCC(=O)NNC(=O)c1ccc(F)c(S(=O)(=O)N2CCOCC2)c1	?	35.4%	20.5	.	0.0	.
COc1ccc(/C=N/NC(=O)C(=O)Nc2ccccn2)cc1OC	-28.0%	15.0%	0.7	?	-0.2	0.0%
Nc1ccc(N2CCCC2)c(S(=O)(=O)Nc2cccc(C(F)(F)F)c2)c1	44.7µM*	?	-15.2	.	-19.1	.
Cn1c(Cc2cccc3ccccc23)nnc1SCC(=O)N1CCN(c2ccccc2)CC1	79.4µM*	-6.6%	-6.5	?	-19.0	?
CC12CCC(C(=O)Nc3ccccc3Cl)(C(Br)C1=O)C2(C)C (stereo not given)	-3.6%	18.5%	5.1	23.5%[59 µM]	-3.8	9.7%
C=CCNc1oc(-c2cccs2)nc1S(=O)(=O)c1ccccc1	-8.4%	11.8%	-23.6	23.7%[12.7 µM]	15.4	-29.9%
Cc1oc(-c2cccs2)nc1CN1CCC(CO)(CCOc2ccccc2)CC1	-31.7%	6.4%	-2.7	0.4%	-9.0	-34.6%

Compound activity (PubChem BioAssay)
